Source: PubChem BioAssay (NCATS)
“And” between values parts separate entries of the source, which are not always exact repeats. Identical values can stand only once. Inconclusive results are not listed. The source made the active and inactive calls. Unless noted, the call rests on the fitted dose curve; in most records, active means well fitted curve in the direction sought with a large enough effect; inconclusive means small, poorly fitted or top-dose-only effect, or another doubt; inactive means no such curve, though single readings can be large; an effect the other way counts as inactive or inconclusive.

What was measured:
[1] = qHTS Assay for Lipid Storage Modulators (AID 1519; calls by dose curve; on activity change, negative = inhibition: on the % scale 0 is the no-effect control and ±100 the full control effect); settings: Drosophila S3 cells, BODIPY lipid droplet/cell ratio, laser cytometry, cells loaded with oleic acid
Procedure, shortened: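 Cells seeded at 5,000 per well were treated with compounds over a concentration series and loaded with oleic acid (400 uM, as added). Lipid droplet fluorescence (488 nm excitation, 500-530 nm channel) was read by laser-scanning cytometry and normalized to 20 uM Triacsin C.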

[2] = target: DNA repair nuclease/redox regulator APEX1 (Homo sapiens) (UniProt P27695); assay: qHTS Validation Assay for Inhibitors of the Human Apurinic/apyrimidinic Endonuclease 1 (APE1) (AID 1705;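 further: TAMRA fluorescence gain over two minutes as APE1 cuts a quenched THF abasic duplex; on the % scale 0 is the no-effect control and ±100 the full control effect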); settings: purified APE1 endonuclease activity, fluorescence, titration; series mostly up to 57.1 µM
Sequence of DNA repair nuclease/redox regulator APEX1 (Homo sapiens) (P27695 whole entry, looked up): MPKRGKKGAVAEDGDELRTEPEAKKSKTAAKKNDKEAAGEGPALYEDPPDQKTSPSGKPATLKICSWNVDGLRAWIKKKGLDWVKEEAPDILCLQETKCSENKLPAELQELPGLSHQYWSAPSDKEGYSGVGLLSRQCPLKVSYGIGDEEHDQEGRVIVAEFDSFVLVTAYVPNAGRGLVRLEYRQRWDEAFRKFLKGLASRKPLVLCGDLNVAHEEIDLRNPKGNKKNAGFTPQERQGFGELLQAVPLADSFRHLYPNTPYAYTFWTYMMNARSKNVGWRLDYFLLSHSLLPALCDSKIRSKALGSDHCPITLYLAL
Procedure, shortened: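 Read-out: TAMRA fluorescence (525 nm ex, 598 nm em) from cleavage of a quenched THF abasic-site duplex, 50 nM final; activity taken as intensity change between third and first of three reads 60 s apart.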

[3] = Counterscreen for APE1 Inhibitors: Fluorescent Dye Displacement Validation Assay (AID 1707); settings: fluorescent dye displacement from DNA; series mostly up to 57.1 µM;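 further: plate controls were ThO with dsDNA and no compound for no effect and ThO without dsDNA for full effect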
Procedure, shortened: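 Signal: ThO fluorescence (ex 480 nm/em 540 nm) on binding 50 nM dsDNA; displacement by test compound reduces it. Conditions: 250 nM dye, 50 mM Tris-HCl pH7.5, 2 mM MgCl2, 50mM NaCl, 0.01% Tween-20.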

[4] = target: Endonuclease 4 (Escherichia coli (strain K12)) (UniProt P0A6C1); assay: Counterscreen for APE1 Inhibitors: qHTS Validation Assay for Inhibitors of Endonuclease IV (AID 1708); further: on the % scale 0 is the no-effect control and ±100 the full control effect; settings: E. coli endonuclease IV, DNA cleavage fluorescence; series mostly up to 57.1 µM
Procedure, shortened: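 Incision of a double-stranded 50 nM TAMRA/BHQ-2 abasic substrate was followed kinetically (525/598 nm, reads every 60 s) after 15 min enzyme–compound preincubation with 2 nM EndoIV in pH 7.5 Tris buffer with MgCl2, DTT and Tween-20; concentration-response format.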

[5] = qHTS for differential inhibitors of proliferation of Plasmodium falciparum line D10 (AID 1877); settings: series mostly up to 28.7 µM;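 further: parasites grown with compound for 72 h before DNA staining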; further: potency means the concentration at half of the fitted maximal effect;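 on activity change, negative = inhibition: plate controls were vehicle wells for no effect and reference inhibitor wells for full effect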
[6] = qHTS for differential inhibitors of proliferation of Plasmodium falciparum line Dd2 (AID 1882); settings: Potency: Plasmodium falciparum Dd2 proliferation inhibition; series mostly up to 28.7 µM; further: nearly all actives have a fitted effect of over 65% in size; further: potency means the concentration at half of the fitted maximal effect;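 on activity change, negative = inhibition: plate controls were DMSO vehicle for no effect and 0.29 µM artemisinin for full effect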
Procedure, shortened: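 SYBR Green DNA fluorescence (ex 485, em 535 nm) after overnight lysis quantifies parasite growth; compound exposure lasted 72 h at 37 C on infected red cells at 2.5% hematocrit, 0.3% parasitemia (final). Artemisinin 0.29 uM and vehicle wells define normalization.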

[7] = qHTS for differential inhibitors of proliferation of Plasmodium falciparum line HB3 (AID 1886); settings: Potency: Plasmodium falciparum HB3 proliferation inhibition; series mostly up to 28.7 µM;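 further: parasites grown with compound for 72 h before SYBR Green readout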; further: potency means the concentration at half of the fitted maximal effect;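 on activity change, negative = inhibition: plate controls were vehicle for no effect and reference inhibitor for full effect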
[8] = qHTS Assay for Identification of Small Molecule Inducers of Hypoxia Response (AID 2120; active means well fitted curve in the direction sought with a large enough effect in the signal ratio, with a control signal flat, not every such curve was filed as active; the % refers to the signal ratio; further: 0% is about no effect); settings: hypoxia response reporter cells, beta-lactamase ratio readout; series mostly up to 104 µM
Procedure, shortened: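 Reporter induction read as the CCF4 blue/green (460nm/530nm) emission ratio after 2.5 h dye loading at room temperature. ME-180 HRE-beta-lactamase cells received titrated compounds for 17 h at 37 degrees Celsius; AC50 values derived.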

[9] = target: ATP-dependent DNA helicase Q1 (Homo sapiens) (UniProt P46063); assay: qHTS Validation Assay for Inhibitors of RecQ-Like Dna Helicase 1 (RECQ1) (AID 2353); settings: recombinant RECQ1 helicase DNA unwinding assay; series mostly up to 25.6 µM;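 further: plate controls were DMSO vehicle for no effect and enzyme-free control for full effect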
Sequence of ATP-dependent DNA helicase Q1 (Homo sapiens) (P46063 whole entry, looked up): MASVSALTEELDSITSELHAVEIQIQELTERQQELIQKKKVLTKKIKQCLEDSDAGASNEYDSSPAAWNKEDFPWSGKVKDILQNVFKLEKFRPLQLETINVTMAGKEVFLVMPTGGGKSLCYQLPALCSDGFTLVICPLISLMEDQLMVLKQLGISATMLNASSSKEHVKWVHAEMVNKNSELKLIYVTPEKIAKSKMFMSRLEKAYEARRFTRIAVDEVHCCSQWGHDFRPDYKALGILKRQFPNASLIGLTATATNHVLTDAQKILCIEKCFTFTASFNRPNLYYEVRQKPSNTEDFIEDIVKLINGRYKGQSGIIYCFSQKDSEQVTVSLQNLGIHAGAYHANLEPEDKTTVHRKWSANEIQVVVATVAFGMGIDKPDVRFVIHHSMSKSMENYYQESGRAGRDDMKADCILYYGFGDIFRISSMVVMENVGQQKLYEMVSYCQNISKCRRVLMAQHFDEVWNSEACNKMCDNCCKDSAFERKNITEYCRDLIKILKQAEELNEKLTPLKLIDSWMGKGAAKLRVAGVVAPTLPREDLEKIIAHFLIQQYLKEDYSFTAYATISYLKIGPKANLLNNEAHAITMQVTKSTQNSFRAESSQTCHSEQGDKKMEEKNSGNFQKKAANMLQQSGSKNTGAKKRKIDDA
Procedure, shortened: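 RECQ1T1 50 nM; forked duplex (20 bp + 30-nt ss tails) 200 nM, ATP 2 mM final; pH 8.0, 2 mM MgCl2, 2.5 ug/ml poly(dI-dC); 15 min compound preincubation; discontinuous kinetic read over 2 h at RT.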

[10] = Cytometric Cell-Based qHTS for Inhibitors of the mTORC1 Signaling Pathway in MEF (Tsc2-/-, p53-/-) Cells (AID 2660); settings: mTORC1 pathway cytometry; series mostly up to 38.3 µM;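 further: Tsc2 and p53 null MEFs carrying empty vector with compound for 24 h; percent of cells above a phospho-rpS6 to PI ratio cutoff in each well; plate controls were DMSO for no effect and rapamycin for full effect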
Procedure, shortened: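 Readout: Alexa-488 phospho-rpS6 (Ser235/236) intensity divided by PI intensity, thresholded against 7.5 nM rapamycin wells and reported as % positive cells. PI cell count served as the viability measure. Compound exposure was 24 hrs at 37 degree Celsius.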

[11] = High Content Imaging Cell-Based qHTS for Inhibitors of the mTORC1 Signaling Pathway in MEF (Tsc2-/-, p53-/-) Cells (AID 2666); settings: series mostly up to 38.3 µM;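 further: percent of cells scored positive for phospho-rpS6 Ser235/236 immunostaining by imaging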
Procedure, shortened: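 Tsc2-/-, p53-/- MEFs (empty-vector stable) grown in DMEM + 10% FBS were exposed to compounds for 24 hrs at 37 degree Celsius, fixed, and stained with Alexa-488 anti-phospho-rpS6 Ser235/236 plus Hoechst. Imaging gave the percentage of positive cells per well.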

[12] = High Content Imaging Cell-Based qHTS for Inhibitors of the mTORC1 Signaling Pathway in MEF Cells (AID 2667); settings: series mostly up to 38.3 µM;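 further: Tsc2-/- p53-/- MEFs stably re-expressing wild-type Tsc2 exposed 24 h; plate controls were DMSO wells for no effect and rapamycin control wells for full effect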
Procedure, shortened: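 Tsc2-/-, p53-/- MEFs stably re-expressing WT Tsc2, grown in DMEM + 10% FBS, were treated with compounds for 24 hrs at 37 degree Celsius, fixed, and stained with Alexa-488 phospho-rpS6 Ser235/236 antibody plus Hoechst; results given as % positive cells.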

[13] = qHTS for differential inhibitors of proliferation of Plasmodium falciparum line 7G8 (AID 1815); settings: Plasmodium falciparum 7G8 proliferation inhibition; series mostly up to 28.7 µM;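 further: parasite growth measured after three days of incubation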; further: potency means the concentration at half of the fitted maximal effect;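 on activity change, negative = inhibition: plate controls were vehicle wells for no effect and reference inhibitor wells for full effect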
[14] = qHTS for differential inhibitors of proliferation of Plasmodium falciparum line GB4 (AID 1816); settings: Potency: Plasmodium falciparum GB4 proliferation inhibition; series mostly up to 28.7 µM;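 further: parasite growth measured after 72 h incubation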; further: potency means the concentration at half of the fitted maximal effect;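 on activity change, negative = inhibition: 0% = vehicle DMSO and -100% = reference inhibitor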
[15] = qHTS for differential inhibitors of proliferation of Plasmodium falciparum line 3D7 (AID 1876); further: potency means the concentration at half of the fitted maximal effect; settings: P. falciparum 3D7 proliferation inhibition; series mostly up to 28.7 µM
[16] = qHTS for differential inhibitors of proliferation of Plasmodium falciparum line W2 (AID 1883); settings: Potency: Plasmodium falciparum W2 proliferation inhibition; series mostly up to 28.7 µM;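 further: parasites grown with compound for 72 h before lysis and staining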; further: potency means the concentration at half of the fitted maximal effect;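 on activity change, negative = inhibition: 0% = vehicle wells and -100% = control inhibitor wells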
[17] = target: Ferritin light chain (Equus caballus) (UniProt P02791); assay: qHTS Validation Assay for Identification of Novel General Anesthetics (AID 2323); settings: horse apoferritin, anesthetic-site fluorescent probe displacement; series mostly up to 76.9 µM; further: on the % scale 0 is the no-effect control and ±100 the full control effect
Sequence of Ferritin light chain (Equus caballus) (P02791 2-175 limits assumed): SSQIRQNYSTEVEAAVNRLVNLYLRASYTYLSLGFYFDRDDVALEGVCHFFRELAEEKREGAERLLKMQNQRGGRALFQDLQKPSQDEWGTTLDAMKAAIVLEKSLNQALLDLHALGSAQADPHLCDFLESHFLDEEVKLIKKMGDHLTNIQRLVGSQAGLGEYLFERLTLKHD
Procedure, shortened: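 10 uM horse-spleen apoferritin + 1-AMA (50% saturated, PBS); cpd pin-transferred, 10 min RT. Ex 380/Em 535 nm endpoint. Activity normalized between free 1-AMA and 1-AMA/apoferritin; 4-parameter Hill fit of concentration-response.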

[18] = target: RecQ-like DNA helicase BLM (Homo sapiens) (UniProt P54132); assay: qHTS Validation Assay for Inhibitors of Bloom's syndrome helicase (BLM) (AID 2364); settings: BLM helicase DNA unwinding, fluorescence, in vitro; series mostly up to 57.1 µM;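 further: plate controls were DMSO vehicle for no effect and enzyme-free control for full effect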
Sequence of RecQ-like DNA helicase BLM (Homo sapiens) (P54132 whole entry, looked up): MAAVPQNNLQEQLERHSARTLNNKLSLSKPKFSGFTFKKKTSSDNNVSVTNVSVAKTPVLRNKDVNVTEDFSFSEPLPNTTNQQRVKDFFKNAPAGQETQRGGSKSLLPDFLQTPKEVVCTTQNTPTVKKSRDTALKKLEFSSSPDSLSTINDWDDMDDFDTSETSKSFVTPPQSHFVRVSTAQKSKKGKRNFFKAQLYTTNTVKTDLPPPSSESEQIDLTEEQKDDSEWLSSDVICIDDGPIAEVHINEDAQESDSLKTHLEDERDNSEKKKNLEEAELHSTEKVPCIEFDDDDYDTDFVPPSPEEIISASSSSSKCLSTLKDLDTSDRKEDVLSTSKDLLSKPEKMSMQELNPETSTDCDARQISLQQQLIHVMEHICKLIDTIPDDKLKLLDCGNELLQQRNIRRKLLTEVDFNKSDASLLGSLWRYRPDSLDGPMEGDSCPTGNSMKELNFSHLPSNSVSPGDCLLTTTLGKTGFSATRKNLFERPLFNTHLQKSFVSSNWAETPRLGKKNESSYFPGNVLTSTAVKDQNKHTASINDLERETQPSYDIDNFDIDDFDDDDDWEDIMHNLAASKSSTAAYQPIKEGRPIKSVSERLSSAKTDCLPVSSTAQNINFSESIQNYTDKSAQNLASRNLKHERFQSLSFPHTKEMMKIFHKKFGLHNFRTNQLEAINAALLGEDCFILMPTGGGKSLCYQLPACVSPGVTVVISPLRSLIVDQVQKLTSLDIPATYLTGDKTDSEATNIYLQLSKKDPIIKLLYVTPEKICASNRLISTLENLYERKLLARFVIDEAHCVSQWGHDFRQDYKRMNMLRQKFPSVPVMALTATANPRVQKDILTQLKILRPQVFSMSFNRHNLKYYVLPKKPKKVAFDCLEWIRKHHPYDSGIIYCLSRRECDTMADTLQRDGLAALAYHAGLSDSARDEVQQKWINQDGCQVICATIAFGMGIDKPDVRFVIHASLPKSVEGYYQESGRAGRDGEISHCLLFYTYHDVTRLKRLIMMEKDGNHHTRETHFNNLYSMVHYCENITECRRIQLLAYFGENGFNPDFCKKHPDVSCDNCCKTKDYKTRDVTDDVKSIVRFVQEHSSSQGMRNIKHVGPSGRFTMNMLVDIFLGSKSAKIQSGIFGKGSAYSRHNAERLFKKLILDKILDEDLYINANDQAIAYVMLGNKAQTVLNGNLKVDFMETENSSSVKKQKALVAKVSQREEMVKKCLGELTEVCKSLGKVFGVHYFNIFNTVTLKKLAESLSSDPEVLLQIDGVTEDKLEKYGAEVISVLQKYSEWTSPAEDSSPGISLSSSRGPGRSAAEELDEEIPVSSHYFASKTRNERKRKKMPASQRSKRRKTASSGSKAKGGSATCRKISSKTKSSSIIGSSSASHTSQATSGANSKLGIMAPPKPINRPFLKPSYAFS
Procedure, shortened: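 Forked 20-bp duplex substrate (200 nM, TAMRA/BHQ-2) plus 2 mM ATP added after 15 min compound preincubation with 50 nM enzyme, pH 8.0, poly(dI-dC) 2.5 ug/ml. Strand separation followed by fluorescence (525/598 nm) over 2 h, normalized to enzyme-free and DMSO controls.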

[19] = measured here: cell count channel max response
[20] = measured here: lipid channel max response

O=c1c(-c2ccc(O)cc2)coc2cc(O)cc(O)c12
9.16%: max response [1, 20]
15.5%: max response [1, 19]
inactive: activity change, negative = inhibition ([1]; at 57.5 µM (top of the series)) -6.97% | Potency [2] | Potency [3] | Potency [4] | Potency [5] | Potency [6] | Potency [7] | outcome [8] | Potency [9] | outcome [10] | Potency [11] | Potency [12]

CCOC(=O)c1ncn2c1CN(C)C(=O)c1cc(F)ccc1-2
21.2%: max response [1, 20]
inactive: activity change, negative = inhibition ([1]; at 57.5 µM (top of the series)) -0.292% | Potency [2] | Potency [3] | Potency [13] | Potency [14] | Potency [15] | Potency [5] | Potency [6] | Potency [16] | Potency [7] | Potency [9] | outcome [10] | Potency [11] | Potency [12]
20.1%: max response [1, 19]

NS(=O)(=O)c1cc2c(cc1Cl)NCNS2(=O)=O
-4.41% and 24.1%: max response [1, 20]
-3.42% and 12.6%: max response [1, 19]
inactive: activity change, negative = inhibition ([1]; at 25.7 µM (top of the series)) 0.69% | activity change, negative = inhibition ([1]; at 57.5 µM (top of the series)) 7.4% | Potency [4] | Potency [13] | Potency [15] | Potency [5] | Potency [6] | Potency [7] | Potency [17] | Potency [9] | Potency [18] | outcome [10] | Potency [11] | Potency [12]

CN(C)CCCN1c2ccccc2CCc2ccc(Cl)cc21
-5.65% and 2.74%: max response [1, 20]
active: Potency [13] 5.01 µM | Potency [14] 5.01 µM | Potency [15] 10 µM | Potency [5] 11.2 µM | Potency [6] 7.94 µM | Potency [16] 5.01 µM | Potency [7] 10 µM
inactive: activity change, negative = inhibition ([1]; at 25.7 µM (top of the series)) -2.54% | activity change, negative = inhibition ([1]; at 57.5 µM (top of the series)) 1.94% | Potency [2] | Potency [4] | Potency [9] | Potency [18] | outcome [10] | Potency [11]
-4.06% and 0.0678%: max response [1, 19]

Cn1c(=O)c2c(ncn2C)n(C)c1=O
17.2% and -15.6%: max response [1, 20]
6.09% and -15.3%: max response [1, 19]
inactive: activity change, negative = inhibition ([1]; at 57.5 µM (top of the series)) 9.95% and -17.6% | Potency [2] | Potency [4] | Potency [13] | Potency [14] | Potency [15] | Potency [5] | Potency [6] | Potency [16] | Potency [7] | outcome [8] | Potency [9] | Potency [18] | outcome [10] | Potency [11] | Potency [12]

Clc1ccc(C(c2ccccc2Cl)C(Cl)Cl)cc1 (stereo not given)
11% and -19.2%: max response [1, 19]
inactive: activity change, negative = inhibition ([1]; at 57.5 µM (top of the series)) 11.4% and -0.0471% | Potency [2] | Potency [3] | Potency [4] | Potency [13] | Potency [14] | Potency [15] | Potency [5] | Potency [6] | Potency [7] | Potency [9] | outcome [10] | Potency [11] | Potency [12]
22.4% and -18.8%: max response [1, 20]

O=C(c1ccc(OCCN2CCCCC2)cc1)c1c(-c2ccc(O)cc2)sc2cc(O)ccc12
-4.67% and -13.2%: max response [1, 19]
-4.93% and -10.5%: max response [1, 20]
active: Potency [13] 4.47 µM | Potency [14] 2 µM | Potency [15] 2.82 µM | Potency [5] 3.16 µM | Potency [16] 3.16 µM | Potency [7] 3.16 µM
inactive: activity change, negative = inhibition ([1]; at 25.7 µM (top of the series)) -1.98% | activity change, negative = inhibition ([1]; at 57.5 µM (top of the series)) 1.97% | Potency [2] | Potency [9] | Potency [11]
